Measured values taken from ChEMBL document CHEMBL3433997, “St. Jude Leishmania screening dataset” (2016).

target: Solute carrier family 2, facilitated glucose transporter member 1 (Homo sapiens) (UniProt P11166); assay: ST_JUDE_LEISH: Cytotoxicity at 2uM final concentration against transgenic Leishmania Mexicana promastigotes LmGLUT1 that are glucose transport deficient and complemented with the human glucose transporter GLUT1. Activity is measured by DNA content using SYBR green in vitro; assay type: functional
Sequence (P11166 whole entry): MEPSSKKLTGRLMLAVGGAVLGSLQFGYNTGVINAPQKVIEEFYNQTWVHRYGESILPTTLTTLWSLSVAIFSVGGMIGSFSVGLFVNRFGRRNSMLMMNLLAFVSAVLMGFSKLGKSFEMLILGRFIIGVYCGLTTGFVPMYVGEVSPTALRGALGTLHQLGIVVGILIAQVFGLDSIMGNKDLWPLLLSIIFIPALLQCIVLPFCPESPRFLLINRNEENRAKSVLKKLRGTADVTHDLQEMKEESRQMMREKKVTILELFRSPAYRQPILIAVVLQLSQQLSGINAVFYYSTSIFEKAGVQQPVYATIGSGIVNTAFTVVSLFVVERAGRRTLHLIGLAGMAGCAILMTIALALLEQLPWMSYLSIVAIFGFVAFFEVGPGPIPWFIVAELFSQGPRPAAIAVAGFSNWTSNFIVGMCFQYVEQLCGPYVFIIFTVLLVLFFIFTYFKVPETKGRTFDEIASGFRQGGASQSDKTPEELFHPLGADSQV

| SMILES | inhibition |
| --- | --- |
| O=C(Nc1ccc(Cl)cc1)c1cccc(CN2CCCN(Cc3cccc(O)c3)CC2)c1 | -0.2% |
| CN1CCN(CCCN(Cc2csc(-c3ccc(CNCc4ccccc4)cc3)n2)S(=O)(=O)c2ccccc2Cl)CC1 | 1.75% |
| O=C(Nc1cccc(-c2nn3ccccc3c2-c2ccnc(Nc3ccc(Cc4ccncc4)cc3)n2)c1)c1c(F)cccc1F | 12% |
| COc1ccc(C=NNc2nc(O)cc(-c3ccccc3)n2)cc1OC | 1.33% |
| Fc1ccc2[nH]c(-c3cccc(-c4cccc(CNCCN5CCNCC5)c4)c3)nc2c1 | 2.5% |
| Cc1nc(Nc2ccc(F)cc2)nc(N2CCc3ccccc3[C@@H]2C)c1C | 3.94% |
| CCOc1ccc2[nH]c(C)cc(=NN=Cc3cccc(F)c3)c2c1 | -0.81% |
| O=C(CN1CCN(C(C(=O)Nc2cc(C(F)(F)F)ccc2Cl)c2ccccc2)CC1)NC1CC1 (stereo not given) | 0.74% |
| Oc1ccc(Cc2ccccc2)cc1CNC1CCCCC1 | 1.43% |
| COc1ccc2[nH]ccc(=NN=Cc3ccncc3)c2c1 | 3.57% |
| O=C(Nc1ccc(-c2cccc(-c3nc4cc(C(F)(F)F)ccc4[nH]3)c2)cc1)c1ccncc1 | 0.97% |
| CN(C)c1ccnc2ccc(NC(=O)Nc3ccnc4ccccc34)cc12 | 1.93% |
| O=c1nc(NCCCNCc2cc3c(Cl)cc(Cl)cc3[nH]2)[nH]c2ccsc12 | 81.4% |
| Cc1oc(-c2ccc(Cl)cc2)cc1C(=O)NCCC1CCN(CCCCCNC(=O)/C=C/c2ccc(Cl)c(Cl)c2)CC1 | -0.57% |
| N=C(N)Nc1nc(CCCCCCCCc2csc(NC(=N)N)n2)cs1 | -1.03% |
| CCN1CCC(N(Cc2ccc(-c3ccc(C(F)(F)F)cc3)cc2)C(=O)CCCCn2c(CCc3cccc(F)c3F)nc(=O)c3ccccc32)CC1 | 1.08% |
| COc1ccc2ncc(F)c(CCN3CC[C@@H](CNCc4ccc5c(c4C)OCCO5)C3)c2n1 | 27.8% |
| CCOc1cc(C)ccc1C1CCN(CCCCNC(=O)c2nc(-c3ccc(C(F)(F)F)cc3)[nH]c2C)CC1 | 1.65% |
| Cc1ccc(C2CCN(CCCCNC(=O)c3ccc(NC(=O)c4ccc(Cl)cc4)cc3)CC2)c(OCC(F)(F)F)c1 | 0.04% |
| CCOc1ccc2c(c1)OC(c1ccccc1)(C(F)(F)F)NC2=O (stereo not given) | 0.56% |

| SMILES | inhibition |
| --- | --- |
| CCN(CC)CCN(Cc1ccc(-c2ccc(C(F)(F)F)cc2)cc1)C(=O)Cn1c(CCc2ccc(F)c(F)c2F)nc(=O)c2ccc(F)cc21 | 3.42% |
| COc1ccc2[nH]c(/C=C/c3cccc4ccc(C)nc34)nc2c1 | 2.88% |
| O=C(Nc1ccccc1)Nc1cccc(-c2cc(CNCCc3ccccc3)sc2-c2ccncc2)c1 | -0.01% |
| N[C@@H](CCNCc1ccc(-c2cccnc2)cc1)Cc1ccc(F)c(F)c1 | 0.43% |
| Oc1ccc(CN2CCC(NCc3cccc(C(F)(F)F)c3)CC2)cc1 | 11.3% |
| Fc1cccc2sc(Nc3nc(-c4ccccn4)cs3)nc12 | 1.42% |
| CC(C)(CNC(=O)C1CCN(Cc2ccoc2)CC1)c1nc(-c2ccc(Cl)c(O)c2)c(-c2ccncc2)[nH]1 | -1.41% |
| Cc1sc(NC(=O)c2ccc([N+](=O)[O-])cc2Cl)c(C(N)=O)c1C | 2.24% |
| COc1cccc(-c2cc(C(F)(F)F)n3ncc(C(=O)Nc4cc(C)ccc4O)c3n2)c1 | 2.75% |
| CC(C)CC1(C(=O)OC(C)(C)C)CC(C(=O)OC(C)(C)C)C(c2cccs2)N1C(=O)c1ccc(C(C)(C)C)cc1 (stereo not given) | 3.89% |
| CCN(CC)CCN1C(=O)c2oc3ccc(Cl)cc3c(=O)c2C1c1ccc(SC)cc1 (stereo not given) | -3.16% |
| CC1(C)CC(NCCCCCCCOc2ccc(OCc3ccccc3)cc2)CC(C)(C)N1 | 103% |
| CC[C@H]1CN(Cc2ccccc2Br)CC[C@H]1CCCc1ccnc2ccc(O)cc12 | 3.62% |
| N#Cc1cccc(NC(=O)Nc2cccc(OC3CCN(Cc4ccccc4)CC3)c2)c1 | 0.82% |
| CCN(CC)CCN(CCCc1ccc(-c2ccc(C(F)(F)F)cc2)cc1)C(=O)Cn1c(CCc2cccc(F)c2F)nc(=O)c2ccccc21 | 2.87% |
| Brc1cccc(Nc2nccc(Nc3ccc(Oc4ccccc4)cc3)n2)c1 | 6.01% |
| c1ccc2[nH]c(-c3ccc(-c4ccc(CN5CCN(CCN6CCOCC6)CC5)cc4)s3)nc2c1 | 10.4% |
| COc1ccc(CN2CCCN(Cc3cccc(NC(=O)c4ccc(Cl)c(Cl)c4)c3)CC2)cc1 | 2.61% |
| Oc1cccc(Nc2ccnc3cc(-c4ccncc4)ccc23)c1 | 10.6% |
| CN(C)Cc1ccc(-c2cccc(NC(=O)c3ccc(Cl)cc3)c2)cc1 | -2.32% |

target: Hexose transporter 1 (Plasmodium falciparum) (UniProt O97467); assay: ST_JUDE_LEISH: Cytotoxicity at 2uM final concentration against transgenic Leishmania Mexicana promastigotes LmPfHT that are glucose transport deficient and complemented with the Plasmodium falciparum hexose transporter. Activity is measured by DNA content using SYBR green in vitro; assay type: functional

| SMILES | inhibition |
| --- | --- |
| O=C(Nc1ccc(Cl)cc1)c1cccc(CN2CCCN(Cc3cccc(O)c3)CC2)c1 | -0.04% |
| CN1CCN(CCCN(Cc2csc(-c3ccc(CNCc4ccccc4)cc3)n2)S(=O)(=O)c2ccccc2Cl)CC1 | 0.37% |
| O=C(Nc1cccc(-c2nn3ccccc3c2-c2ccnc(Nc3ccc(Cc4ccncc4)cc3)n2)c1)c1c(F)cccc1F | 17.3% |
| COc1ccc(C=NNc2nc(O)cc(-c3ccccc3)n2)cc1OC | -1.28% |
| Fc1ccc2[nH]c(-c3cccc(-c4cccc(CNCCN5CCNCC5)c4)c3)nc2c1 | 2.3% |
| Cc1nc(Nc2ccc(F)cc2)nc(N2CCc3ccccc3[C@@H]2C)c1C | 5.21% |
| CCOc1ccc2[nH]c(C)cc(=NN=Cc3cccc(F)c3)c2c1 | -2.04% |
| O=C(CN1CCN(C(C(=O)Nc2cc(C(F)(F)F)ccc2Cl)c2ccccc2)CC1)NC1CC1 (stereo not given) | 2.72% |
| Oc1ccc(Cc2ccccc2)cc1CNC1CCCCC1 | 1.57% |
| COc1ccc2[nH]ccc(=NN=Cc3ccncc3)c2c1 | 3.95% |
| O=C(Nc1ccc(-c2cccc(-c3nc4cc(C(F)(F)F)ccc4[nH]3)c2)cc1)c1ccncc1 | 1.99% |
| CN(C)c1ccnc2ccc(NC(=O)Nc3ccnc4ccccc34)cc12 | 2.58% |
| O=c1nc(NCCCNCc2cc3c(Cl)cc(Cl)cc3[nH]2)[nH]c2ccsc12 | 96.7% |
| Cc1oc(-c2ccc(Cl)cc2)cc1C(=O)NCCC1CCN(CCCCCNC(=O)/C=C/c2ccc(Cl)c(Cl)c2)CC1 | -1.53% |
| N=C(N)Nc1nc(CCCCCCCCc2csc(NC(=N)N)n2)cs1 | -0.76% |
| CCN1CCC(N(Cc2ccc(-c3ccc(C(F)(F)F)cc3)cc2)C(=O)CCCCn2c(CCc3cccc(F)c3F)nc(=O)c3ccccc32)CC1 | -1.15% |
| COc1ccc2ncc(F)c(CCN3CC[C@@H](CNCc4ccc5c(c4C)OCCO5)C3)c2n1 | 35.3% |
| CCOc1cc(C)ccc1C1CCN(CCCCNC(=O)c2nc(-c3ccc(C(F)(F)F)cc3)[nH]c2C)CC1 | 0.72% |
| Cc1ccc(C2CCN(CCCCNC(=O)c3ccc(NC(=O)c4ccc(Cl)cc4)cc3)CC2)c(OCC(F)(F)F)c1 | 1.32% |
| CCOc1ccc2c(c1)OC(c1ccccc1)(C(F)(F)F)NC2=O (stereo not given) | -0.92% |

| SMILES | inhibition |
| --- | --- |
| CCN(CC)CCN(Cc1ccc(-c2ccc(C(F)(F)F)cc2)cc1)C(=O)Cn1c(CCc2ccc(F)c(F)c2F)nc(=O)c2ccc(F)cc21 | 0.08% |
| COc1ccc2[nH]c(/C=C/c3cccc4ccc(C)nc34)nc2c1 | 2.44% |
| O=C(Nc1ccccc1)Nc1cccc(-c2cc(CNCCc3ccccc3)sc2-c2ccncc2)c1 | -0.54% |
| N[C@@H](CCNCc1ccc(-c2cccnc2)cc1)Cc1ccc(F)c(F)c1 | 0.41% |
| Oc1ccc(CN2CCC(NCc3cccc(C(F)(F)F)c3)CC2)cc1 | 13.7% |
| Fc1cccc2sc(Nc3nc(-c4ccccn4)cs3)nc12 | 0.63% |
| CC(C)(CNC(=O)C1CCN(Cc2ccoc2)CC1)c1nc(-c2ccc(Cl)c(O)c2)c(-c2ccncc2)[nH]1 | 0.07% |
| Cc1sc(NC(=O)c2ccc([N+](=O)[O-])cc2Cl)c(C(N)=O)c1C | 2.08% |
| COc1cccc(-c2cc(C(F)(F)F)n3ncc(C(=O)Nc4cc(C)ccc4O)c3n2)c1 | 3.89% |
| CC(C)CC1(C(=O)OC(C)(C)C)CC(C(=O)OC(C)(C)C)C(c2cccs2)N1C(=O)c1ccc(C(C)(C)C)cc1 (stereo not given) | 3.12% |
| CCN(CC)CCN1C(=O)c2oc3ccc(Cl)cc3c(=O)c2C1c1ccc(SC)cc1 (stereo not given) | -2.27% |
| CC1(C)CC(NCCCCCCCOc2ccc(OCc3ccccc3)cc2)CC(C)(C)N1 | 102% |
| CC[C@H]1CN(Cc2ccccc2Br)CC[C@H]1CCCc1ccnc2ccc(O)cc12 | 5.03% |
| N#Cc1cccc(NC(=O)Nc2cccc(OC3CCN(Cc4ccccc4)CC3)c2)c1 | 0.59% |
| CCN(CC)CCN(CCCc1ccc(-c2ccc(C(F)(F)F)cc2)cc1)C(=O)Cn1c(CCc2cccc(F)c2F)nc(=O)c2ccccc21 | 2.91% |
| Brc1cccc(Nc2nccc(Nc3ccc(Oc4ccccc4)cc3)n2)c1 | 5.97% |
| c1ccc2[nH]c(-c3ccc(-c4ccc(CN5CCN(CCN6CCOCC6)CC5)cc4)s3)nc2c1 | 9.34% |
| COc1ccc(CN2CCCN(Cc3cccc(NC(=O)c4ccc(Cl)c(Cl)c4)c3)CC2)cc1 | 4.62% |
| Oc1cccc(Nc2ccnc3cc(-c4ccncc4)ccc23)c1 | 9.58% |
| CN(C)Cc1ccc(-c2cccc(NC(=O)c3ccc(Cl)cc3)c2)cc1 | -0.06% |
